Laboratory results published in PubChem BioAssay (NCI).
About 83,000 compounds went through this panel and 20% of them were active in at least one assay; those are over-represented in the sample as a whole.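 Percent growth is the endpoint: 0 to 100 indicates growth inhibition (40 means 60% inhibition), 0 means no net growth, and negative values indicate cell death.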 Activity calls are given as the source filed them. How the source made its calls: active means growth percent below 10; inactive means the rest.

What was measured:
Assay in all cases: NCI-60 one-dose screen, 48 h (100 = growth as untreated, 0 = no growth, -100 = all killed)
Conditions in all cases: 10 µM unless noted
HCT-15 colon = test system: HCT-15 colon
HT29 colon = test system: HT29 colon
SNB-75 CNS = test system: SNB-75 CNS
SNB-19 CNS = test system: SNB-19 CNS
U251 CNS = test system: U251 CNS
PC-3 prostate = test system: PC-3 prostate
SK-MEL-5 melanoma = test system: SK-MEL-5 melanoma
UACC-62 melanoma = test system: UACC-62 melanoma
LOX IMVI melanoma = test system: LOX IMVI melanoma
SK-MEL-28 melanoma = test system: SK-MEL-28 melanoma
SK-MEL-2 melanoma = test system: SK-MEL-2 melanoma
EKVX NSCLC = test system: EKVX NSCLC
SN12C renal = test system: SN12C renal
UO-31 renal = test system: UO-31 renal
TK-10 renal = test system: TK-10 renal
ACHN renal = test system: ACHN renal
CAKI-1 renal = test system: CAKI-1 renal
A498 renal = test system: A498 renal
CCRF-CEM leukemia = test system: CCRF-CEM leukemia
MOLT-4 leukemia = test system: MOLT-4 leukemia

Measured: growth

N#Cc1c(Oc2ccc([N+](=O)[O-])cc2)nc2sc3cc(Cl)ccc3n2c1=N
inactive: HCT-15 colon 102% | HT29 colon 33.4% | SNB-75 CNS 29.7% | SNB-19 CNS 74.8% | U251 CNS 75.9% | PC-3 prostate 76.7% | SK-MEL-5 melanoma 58.1% | UACC-62 melanoma 79.3% | LOX IMVI melanoma 92.1% | SK-MEL-28 melanoma 84.1% | SK-MEL-2 melanoma 84.5% | EKVX NSCLC 84% | SN12C renal 91% | UO-31 renal 72.5% | TK-10 renal 49.9% | ACHN renal 100% | CAKI-1 renal 111% | A498 renal 100% | CCRF-CEM leukemia 96.5% | MOLT-4 leukemia 77.3%

CC(C)n1nc(C#Cc2cccc(NC(=O)c3cccc(C(F)(F)F)c3)c2)c2c(N)ncnc21
inactive: PC-3 prostate 16.4% | CCRF-CEM leukemia 11.8%
active: HCT-15 colon -3.07% | HT29 colon -11.7% | SNB-75 CNS -66.2% | SNB-19 CNS 5.79% | U251 CNS 2.84% | SK-MEL-5 melanoma -61.4% | UACC-62 melanoma -56.1% | LOX IMVI melanoma -91.8% | SK-MEL-28 melanoma -27.9% | SK-MEL-2 melanoma -65.2% | EKVX NSCLC 1.52% | SN12C renal -8.6% | UO-31 renal -51.4% | TK-10 renal -56.8% | ACHN renal -31.9% | CAKI-1 renal -40.9% | A498 renal -80.6% | MOLT-4 leukemia 2.57%

CC12CC(C#N)CCC1O2 (stereo not given)
inactive: HCT-15 colon 118% | HT29 colon 109% | SNB-75 CNS 100% | SNB-19 CNS 111% | U251 CNS 103% | PC-3 prostate 101% | SK-MEL-5 melanoma 111% | UACC-62 melanoma 109% | LOX IMVI melanoma 108% | SK-MEL-28 melanoma 109% | SK-MEL-2 melanoma 116% | EKVX NSCLC 120% | SN12C renal 105% | UO-31 renal 96% | TK-10 renal 119% | ACHN renal 101% | CAKI-1 renal 111% | A498 renal 121% | CCRF-CEM leukemia 92.4% | MOLT-4 leukemia 96.2%

C=C(C)[C@@H]1CC[C@]2(C(=O)NCC(=O)O)CC[C@]3(C)[C@H](CC[C@@H]4[C@@]5(C)Cc6c([nH]c7ccccc67)C(C)(C)[C@@H]5CC[C@]43C)[C@@H]12
inactive: HCT-15 colon 77.5% | HT29 colon 88.2% | SNB-75 CNS 64.2% | SNB-19 CNS 71.2% | U251 CNS 61.8% | PC-3 prostate 72.6% | SK-MEL-5 melanoma 103% | UACC-62 melanoma 79.7% | LOX IMVI melanoma 99.1% | SK-MEL-28 melanoma 92.7% | SK-MEL-2 melanoma 92.4% | EKVX NSCLC 84.7% | SN12C renal 72.2% | UO-31 renal 55.4% | TK-10 renal 103% | ACHN renal 87.4% | CAKI-1 renal 78.5% | A498 renal 77.2% | CCRF-CEM leukemia 72.8% | MOLT-4 leukemia 78.4%

CCn1nc(C#Cc2c(C)ccc3c(Nc4ccc(Cl)cc4)nccc23)c2c(N)ncnc21
active: HT29 colon 2.98% | SNB-75 CNS -8.46% | SNB-19 CNS 9% | SK-MEL-5 melanoma -43.9% | UACC-62 melanoma -4.21% | SK-MEL-28 melanoma 0.371% | SK-MEL-2 melanoma -50.8% | UO-31 renal 8.45% | ACHN renal 8.02%
inactive: HCT-15 colon 23.3% | U251 CNS 26% | PC-3 prostate 18.9% | LOX IMVI melanoma 11.3% | EKVX NSCLC 36.6% | SN12C renal 15.6% | TK-10 renal 16.8% | CAKI-1 renal 18.8% | A498 renal 11.7% | CCRF-CEM leukemia 10.5% | MOLT-4 leukemia 20.9%

CCCCCCCC/C=C\CCCCCCCC(=O)Oc1cccc2cccnc12
inactive: HCT-15 colon 81.8% | HT29 colon 137% | SNB-75 CNS 149% | SNB-19 CNS 103% | U251 CNS 91% | PC-3 prostate 114% | SK-MEL-5 melanoma 102% | UACC-62 melanoma 99.8% | LOX IMVI melanoma 79.8% | SK-MEL-28 melanoma 176% | SK-MEL-2 melanoma 140% | EKVX NSCLC 95.1% | SN12C renal 88.9% | UO-31 renal 88.3% | TK-10 renal 120% | ACHN renal 103% | A498 renal 121% | CCRF-CEM leukemia 96.3% | MOLT-4 leukemia 80.3%
active: CAKI-1 renal -0.06%

CCOc1cc(C2C(Cl)C(=O)N2n2cnnc2)ccc1O (stereo not given)
inactive: HCT-15 colon 103% | HT29 colon 96.9% | SNB-75 CNS 72.5% | SNB-19 CNS 102% | U251 CNS 98.5% | PC-3 prostate 91.1% | SK-MEL-5 melanoma 106% | UACC-62 melanoma 95.5% | LOX IMVI melanoma 101% | SK-MEL-28 melanoma 105% | SK-MEL-2 melanoma 100% | EKVX NSCLC 109% | SN12C renal 98.6% | UO-31 renal 86% | TK-10 renal 99.1% | ACHN renal 96.7% | CAKI-1 renal 85.3% | A498 renal 101% | CCRF-CEM leukemia 93.6% | MOLT-4 leukemia 100%

CN(C)c1cnccn1
inactive: HCT-15 colon 87.6% | HT29 colon 104% | SNB-75 CNS 96.6% | SNB-19 CNS 101% | U251 CNS 78.4% | PC-3 prostate 88.6% | SK-MEL-5 melanoma 96.1% | UACC-62 melanoma 98.6% | LOX IMVI melanoma 84.3% | SK-MEL-28 melanoma 103% | SK-MEL-2 melanoma 85.4% | EKVX NSCLC 104% | SN12C renal 88.6% | UO-31 renal 84.2% | TK-10 renal 145% | ACHN renal 87.1% | CAKI-1 renal 95.6% | A498 renal 95.7% | CCRF-CEM leukemia 60.6% | MOLT-4 leukemia 93.7%

C=C1C(=O)O[C@H]2[C@H]1CC/C(COC(=O)NCc1ccc(Cn3c(=O)sn(CCCCl)c3=O)cc1)=C\CC[C@@]1(C)O[C@@H]21
inactive: SNB-75 CNS 70.2% | SNB-19 CNS 76.1% | U251 CNS 57.7% | PC-3 prostate 67.1% | SK-MEL-5 melanoma 42.5% | UACC-62 melanoma 26.8% | SK-MEL-28 melanoma 28.1% | SK-MEL-2 melanoma 49% | EKVX NSCLC 57.1% | SN12C renal 18.5% | UO-31 renal 11% | CAKI-1 renal 27.7% | A498 renal 104%
active: HCT-15 colon 8.02% | HT29 colon -30.2% | LOX IMVI melanoma -48.2% | TK-10 renal -65.2% | ACHN renal -57.7% | CCRF-CEM leukemia -38% | MOLT-4 leukemia -31.7%

Cc1c(C(N)=O)sc2nc(C)n(/N=c3\scc(-c4ccccc4)n3Cc3ccccc3)c(=O)c12
active: U251 CNS 7.76% | PC-3 prostate 1.97% | SK-MEL-5 melanoma 7.44% | EKVX NSCLC -6.97% | UO-31 renal 4.13% | TK-10 renal 2.89% | ACHN renal 7.27% | CAKI-1 renal -40.6% | A498 renal 0.708% | CCRF-CEM leukemia -12.2%
inactive: HCT-15 colon 14.9% | HT29 colon 79.5% | SNB-75 CNS 54.8% | SNB-19 CNS 29.4% | UACC-62 melanoma 27.7% | LOX IMVI melanoma 20.6% | SK-MEL-28 melanoma 48.2% | SK-MEL-2 melanoma 10% | SN12C renal 47.7% | MOLT-4 leukemia 12.1%

C=C(C=O)C1CCC2(C(=O)O)CCC3(C)C(CCC4C5(C)CCC(O)C(C)(C)C5CCC43C)C12 (stereo not given)
active: HCT-15 colon -15.1% | HT29 colon 3.49% | U251 CNS 6.78% | SK-MEL-5 melanoma -96.9% | UACC-62 melanoma -84.2% | LOX IMVI melanoma -74.1% | SK-MEL-28 melanoma -30.8% | UO-31 renal -69.3% | ACHN renal -65.4% | CAKI-1 renal -27.6% | CCRF-CEM leukemia 6.48%
inactive: SNB-75 CNS 47.1% | SNB-19 CNS 66.3% | PC-3 prostate 20.4% | SK-MEL-2 melanoma 30.1% | EKVX NSCLC 41.9% | SN12C renal 21.5% | TK-10 renal 50.5% | A498 renal 55.2% | MOLT-4 leukemia 10.4%

C#C[C@]1(O)CC[C@H]2[C@@H]3CC=C4c5sc(N=C(N)N)nc5CC[C@]4(C)[C@H]3CC[C@@]21C
active: HCT-15 colon -60.8% | HT29 colon -0.997% | SNB-75 CNS -60.5% | U251 CNS -14.9% | PC-3 prostate 0.258% | SK-MEL-5 melanoma -94.9% | UACC-62 melanoma -51.7% | LOX IMVI melanoma -64.4% | SK-MEL-28 melanoma -68.8% | SK-MEL-2 melanoma -13.4% | SN12C renal -56% | UO-31 renal -77.7% | ACHN renal -6.84% | CAKI-1 renal -19.9% | A498 renal -90.8% | CCRF-CEM leukemia 4.5% | MOLT-4 leukemia -8.43%
inactive: SNB-19 CNS 18.9% | EKVX NSCLC 12.7% | TK-10 renal 13.4%

Cc1cc(=O)[nH]c(N/N=C/c2cc(Br)ccc2O)n1
active: UACC-62 melanoma 4.29% | LOX IMVI melanoma 9.27% | EKVX NSCLC 9.68% | UO-31 renal -3.92% | CAKI-1 renal -5.73%
inactive: HCT-15 colon 30.5% | HT29 colon 58.9% | SNB-75 CNS 62.9% | SNB-19 CNS 40.6% | U251 CNS 26.8% | PC-3 prostate 56.8% | SK-MEL-5 melanoma 26.3% | SK-MEL-28 melanoma 42.8% | SK-MEL-2 melanoma 26.9% | SN12C renal 48.1% | TK-10 renal 45% | ACHN renal 14.5% | A498 renal 42.2% | CCRF-CEM leukemia 22.8% | MOLT-4 leukemia 15.3%

CN1CCN(C(=O)[C@@]2(C)CC[C@]3(C)CC[C@]4(C)C(=CC[C@@H]5[C@@]6(C)C/C(=C/c7ccncc7)C(=O)C(C)(C)[C@@H]6CC[C@]54C)[C@@H]3C2)CC1
inactive: HCT-15 colon 30.2% | HT29 colon 10.9% | SNB-75 CNS 62.7% | SNB-19 CNS 62.7% | U251 CNS 32.6% | PC-3 prostate 23.8% | SK-MEL-5 melanoma 39.3% | UACC-62 melanoma 37.8% | LOX IMVI melanoma 28.5% | SK-MEL-28 melanoma 48.7% | SK-MEL-2 melanoma 85.1% | EKVX NSCLC 62.7% | SN12C renal 46.2% | UO-31 renal 44.3% | TK-10 renal 75.5% | ACHN renal 67.4% | CAKI-1 renal 46.3% | A498 renal 79.9%
active: CCRF-CEM leukemia 6.69% | MOLT-4 leukemia 2.16%

Cc1nc(Nc2ccc(N)cc2)c2ccccc2n1
inactive: HCT-15 colon 89.4% | HT29 colon 88.9% | SNB-75 CNS 103% | SNB-19 CNS 97.7% | U251 CNS 99.1% | PC-3 prostate 91% | SK-MEL-5 melanoma 91.9% | UACC-62 melanoma 98.5% | LOX IMVI melanoma 90.7% | SK-MEL-28 melanoma 114% | SK-MEL-2 melanoma 101% | EKVX NSCLC 101% | SN12C renal 93.1% | UO-31 renal 81.4% | TK-10 renal 110% | ACHN renal 80.1% | CAKI-1 renal 91.2% | A498 renal 97.3% | CCRF-CEM leukemia 86.2% | MOLT-4 leukemia 100%
